According to PubChem BioAssay (NCATS):
Inconclusive results are not listed. Activity calls are given as the source filed them. Unless noted, the call rests on the fitted dose curve; in most records, active means well fitted curve in either direction with a large enough effect (not every such curve was filed as active); inconclusive means small, poorly fitted or top-dose-only effect, or another doubt; inactive means flat fitted curve, though single readings scatter.

Tests used:
[1] = biological target: Lysosomal acid glucosylceramidase (Homo sapiens) (UniProt P04062); assay: Glucocerebrosidase-p2 (AID 348; in the data active means potency below about 10 µM; further: potency means the concentration at half of the fitted maximal effect); conditions: purified GBA, blue fluorogenic substrate, 40 min
Outline: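 Normal human glucocerebrosidase (0.2 nM) with blue fluorogenic substrate (80 uM final) in citrate/phosphate pH 5.9 with 10mM sodium taurocholate, 0.01% tween-20; 40 min RT, NaOH/glycine stop; fluorescence Ex 365/Em 440; AC50 from a titration from 0.6 nM upwards.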

[2] = AP1 Signaling Pathway (AID 357); conditions: ME-180 AP-1-bla reporter, EGF-induced, beta-lactamase ratio, 5 h; at 7.69 µM (top of the series) unless noted;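 further: ME-180 reporter cells stimulated with EGF at its EC50 level; on the % scale 0 is the no-effect control and ±100 the full control effect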
Outline: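 Beta-lactamase reporter under AP-1 response element, ME-180 background. Stimulus: EC50 EGF. Compound exposure 5 h, 37 °C. Detection: CCF4, 2.5 h RT, 460/530 nm. Values: AC50 from titration.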

[3] = NFAT Signaling Pathway (AID 444); conditions: Jurkat NFAT-bla M1, carbachol, beta-lactamase ratio, 5 h; at 7.69 µM (top of the series) unless noted;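 further: carbachol stimulus at about its EC50 of 1 µM final; on the % scale 0 is the no-effect control and ±100 the full control effect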
Outline: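 Jurkat cells with NFAT-driven β-lactamase reporter and co-expressed M1 receptor, stimulated with carbachol (final 1 uM, ~EC50), compound titration, 5 h at 37 °C. CCF4 loaded 1 h at RT; 460/530 nm ratio gave %activity and AC50.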

[4] = Stat Signaling Pathway (AID 446); conditions: ME-180 (cervical carcinoma) SIE beta-lactamase reporter, IL-6 stimulated, 5 h; at 7.69 µM (top of the series) unless noted;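 further: ME-180 cervical cancer cells given 40 pM IL-6 alongside compound; SIE-controlled beta-lactamase reporter measured as 460/530 nm FRET emission ratio; on the % scale 0 is the no-effect control and ±100 the full control effect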
Outline: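 Compound effects on IL-6-induced STAT reporter activity were measured in ME-180 cells. After overnight culture, cells were co-treated with 40 pM IL-6 for 5 hrs before beta-lactamase substrate loading at room temperature.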

[5] = biological target: Glucocorticoid receptor (Homo sapiens) (UniProt P04150); assay: GR-GFP Redistribution (AID 450;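 active means compounds whose dose series gives a full or clear partial fitted curve of increased nuclear translocation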; further: potency means the concentration at half of the fitted maximal effect); conditions: U2OS GR-GFP nuclear translocation, laser cytometry, 2 h
[6] = biological target: Glucocorticoid receptor (Homo sapiens) (UniProt P04150); assay: GR-EFC Redistribution (AID 451; calls by dose curve; further: potency means the concentration at half of the fitted maximal effect); conditions: CHO-K1 GR-EFC translocation, beta-gal luminescence, 2 h
Outline: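 CHO-K1 cells expressing nuclear EA and GR-ED fragments of b-gal; compounds titrated up to 46 uM final, 2 h at 37 C. GR nuclear translocation read as complemented b-gal luminescence after 1 h RT detection.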

[7] = biological target: Mitogen-activated protein kinase 10 (Mus musculus) (UniProt Q61831); assay: JNK3 AlphaScreen Assay (AID 530); conditions: JNK3 lysate, c-Jun phosphorylation; series mostly up to 11.4 µM;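 further: kinase came from lysate of stimulated human HepG2 cells; signal reports phosphorylation of biotinylated GST-cJun 1-79 at Ser73 with 10 µM ATP; on the % scale 0 is the no-effect control and ±100 the full control effect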
Outline: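 Activity was read by AlphaScreen after JNK3-containing HepG2 lysate (cytokine pre-activated) phosphorylated biotinylated GST-cJun with 10 uM ATP at room temperature. Phospho-Ser73 cJun antibody with Protein-A acceptor beads provided detection.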

[8] = biological target: 3',5'-cyclic-AMP phosphodiesterase 4B (Homo sapiens) (UniProt Q07343); assay: qHTS Assay for Inhibitors of PDE-IV (AID 607; active means well fitted activation curve with a large enough effect in the main read-out, with a control signal flat, not every such curve was filed as active; further: % of control where 0% means no effect); conditions: HEK293 ACTOne CNG channel cells, membrane potential fluorescence; series mostly up to 22.9 µM
Outline: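 ACTOne HEK293 cells carry a modified cAMP-gated CNG channel and express endogenous PDE4; plated 1000 cells/well, compounds up to 22.9 uM final. Membrane-potential dye fluorescence (ex 535/em 590) was read; parental cells received 10 uM forskolin + 100 uM RO 20-1724.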

Sequence of 3',5'-cyclic-AMP phosphodiesterase 4B (Homo sapiens) (Q07343 whole entry, looked up): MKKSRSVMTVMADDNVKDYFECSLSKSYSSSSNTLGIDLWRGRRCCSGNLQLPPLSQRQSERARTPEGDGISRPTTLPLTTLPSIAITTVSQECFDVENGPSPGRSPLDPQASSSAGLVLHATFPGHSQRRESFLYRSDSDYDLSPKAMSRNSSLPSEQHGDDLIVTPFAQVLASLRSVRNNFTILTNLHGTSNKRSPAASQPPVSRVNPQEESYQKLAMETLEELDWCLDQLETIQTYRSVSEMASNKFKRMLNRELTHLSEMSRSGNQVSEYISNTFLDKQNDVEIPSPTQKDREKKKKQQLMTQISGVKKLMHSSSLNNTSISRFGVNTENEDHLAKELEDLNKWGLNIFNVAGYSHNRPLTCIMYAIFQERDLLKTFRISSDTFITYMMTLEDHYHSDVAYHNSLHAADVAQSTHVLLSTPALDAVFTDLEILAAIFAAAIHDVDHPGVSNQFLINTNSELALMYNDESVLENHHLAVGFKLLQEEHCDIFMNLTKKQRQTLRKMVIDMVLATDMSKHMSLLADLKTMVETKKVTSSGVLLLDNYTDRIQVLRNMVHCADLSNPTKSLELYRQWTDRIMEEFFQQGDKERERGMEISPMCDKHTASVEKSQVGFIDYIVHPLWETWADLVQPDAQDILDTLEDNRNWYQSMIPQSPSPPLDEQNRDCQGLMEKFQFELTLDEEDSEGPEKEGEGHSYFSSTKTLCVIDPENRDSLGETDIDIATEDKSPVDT
Sequence of Glucocorticoid receptor (Homo sapiens) (P04150 whole entry, looked up, the tested form may be a part): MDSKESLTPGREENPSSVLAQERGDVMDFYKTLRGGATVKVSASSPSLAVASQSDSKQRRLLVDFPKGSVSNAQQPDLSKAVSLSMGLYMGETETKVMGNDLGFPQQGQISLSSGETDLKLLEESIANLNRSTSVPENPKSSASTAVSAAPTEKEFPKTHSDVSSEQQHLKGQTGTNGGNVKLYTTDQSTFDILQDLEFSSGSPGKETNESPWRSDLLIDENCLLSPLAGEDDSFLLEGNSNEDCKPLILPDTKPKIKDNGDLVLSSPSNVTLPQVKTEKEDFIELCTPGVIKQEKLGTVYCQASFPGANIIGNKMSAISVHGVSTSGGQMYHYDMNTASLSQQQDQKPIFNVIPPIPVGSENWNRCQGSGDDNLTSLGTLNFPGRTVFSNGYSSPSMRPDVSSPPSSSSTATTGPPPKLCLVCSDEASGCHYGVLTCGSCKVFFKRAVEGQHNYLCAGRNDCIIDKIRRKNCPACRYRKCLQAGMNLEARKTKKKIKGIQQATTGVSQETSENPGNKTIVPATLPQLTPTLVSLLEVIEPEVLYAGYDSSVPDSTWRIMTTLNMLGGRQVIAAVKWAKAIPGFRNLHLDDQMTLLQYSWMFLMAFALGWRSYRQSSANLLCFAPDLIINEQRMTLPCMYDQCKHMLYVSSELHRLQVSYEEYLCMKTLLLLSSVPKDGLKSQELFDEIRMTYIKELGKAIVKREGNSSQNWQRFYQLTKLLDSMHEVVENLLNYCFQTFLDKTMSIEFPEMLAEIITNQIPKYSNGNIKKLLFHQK
Sequence of Lysosomal acid glucosylceramidase (Homo sapiens) (P04062 whole entry, looked up): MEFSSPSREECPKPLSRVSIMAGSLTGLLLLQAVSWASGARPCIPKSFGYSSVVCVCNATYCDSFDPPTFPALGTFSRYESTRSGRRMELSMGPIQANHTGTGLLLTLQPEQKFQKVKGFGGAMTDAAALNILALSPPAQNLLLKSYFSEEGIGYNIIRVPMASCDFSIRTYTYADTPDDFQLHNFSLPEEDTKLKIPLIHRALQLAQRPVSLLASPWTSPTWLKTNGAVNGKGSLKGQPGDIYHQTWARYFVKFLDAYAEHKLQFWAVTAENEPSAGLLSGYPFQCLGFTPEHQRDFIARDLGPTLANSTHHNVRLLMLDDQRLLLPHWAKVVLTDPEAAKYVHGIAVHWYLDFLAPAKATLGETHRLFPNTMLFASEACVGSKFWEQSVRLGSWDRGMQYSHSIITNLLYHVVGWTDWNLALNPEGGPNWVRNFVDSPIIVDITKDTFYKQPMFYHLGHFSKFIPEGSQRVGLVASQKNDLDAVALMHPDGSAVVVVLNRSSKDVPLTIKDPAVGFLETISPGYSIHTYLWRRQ

O=C(CSC1=NCCN1)c1ccccc1
inactive: Potency [1] > 11.4 µM | activity change, negative = inhibition [2] -0.79% | activity change, negative = inhibition [3] -8.06% | activity, negative = inhibition [4] -8.19% | Potency [5] > 46 µM | Potency [6] > 9.22 µM | Potency [7] | Potency [8]

N=C(N)c1ccc(/C=C\c2ccc(C(=N)N)cc2)cc1
inactive: Potency [1] > 11.4 µM | activity change, negative = inhibition [2] 0.27% | activity change, negative = inhibition [3] -7.18% | activity, negative = inhibition [4] 7.39% | Potency [5] > 46 µM | Potency [6] > 9.22 µM | Potency [7] | Potency [8]

Cc1ccc(S(=O)(=O)OC2CCN(C)CC2)cc1
inactive: Potency [1] > 11.4 µM | activity change, negative = inhibition [2] 0.369% | activity change, negative = inhibition [3] 2.31% | activity, negative = inhibition [4] 3.66% | Potency [5] > 46 µM | Potency [6] > 9.22 µM | Potency [7] | Potency [8]

CC(NC(=O)c1ccccc1)(C(=O)O)C(=O)O
inactive: Potency [1] > 11.4 µM | activity change, negative = inhibition [2] 2.23% | activity change, negative = inhibition [3] -6.87% | activity, negative = inhibition [4] 14.4% | Potency [5] > 46 µM | Potency [6] > 9.22 µM | Potency [7] | Potency [8]

CN(CCC(=O)O)S(=O)(=O)c1ccccc1
inactive: Potency [1] > 11.4 µM | activity change, negative = inhibition [2] -0.615% | activity change, negative = inhibition [3] 15.6% | activity, negative = inhibition [4] 11.1% | Potency [5] > 46 µM | Potency [6] > 9.22 µM | Potency [7] | Potency [8]

O=C(O)c1ccncc1.O=C(O)c1ccncc1.[NH2-].[NH2-].[Pt]
inactive: Potency [1] > 11.4 µM | activity change, negative = inhibition [2] -4.3% | activity change, negative = inhibition [3] 8.19% | activity, negative = inhibition [4] 2.8% | Potency [5] > 46 µM | Potency [6] > 9.22 µM | Potency [7] | Potency [8]

COC(=O)c1cc(=O)[nH]c(=O)[nH]1
inactive: Potency [1] > 11.4 µM | activity change, negative = inhibition [2] 9.08% | activity change, negative = inhibition [3] 1.11% | activity, negative = inhibition [4] -3.43% | Potency [5] > 46 µM | Potency [6] > 9.22 µM | Potency [7] | Potency [8]

O=C1CCC[C@H]1C(=O)Nc1ccc2ccccc2c1
inactive: Potency [1] > 11.4 µM | activity change, negative = inhibition [2] 7.06% | activity change, negative = inhibition [3] 16.2% | activity, negative = inhibition [4] 8.65% | Potency [5] > 46 µM | Potency [6] > 9.22 µM | Potency [7] | Potency [8]

Cc1ccc(CN2CCN(Cc3ccc(C)o3)[C@@H](C)C2)o1
inactive: Potency [1] > 11.4 µM | activity change, negative = inhibition [2] -2.23% | activity change, negative = inhibition [3] -7.45% | activity, negative = inhibition [4] 1.61% | Potency [5] > 46 µM | Potency [6] > 9.22 µM | Potency [7] | Potency [8]

NC(=O)N/N=C1\CC[C@H](O)C[C@@H]1CC(=O)O
inactive: Potency [1] > 11.4 µM | activity change, negative = inhibition [2] 11.5% | activity change, negative = inhibition [3] 5.67% | activity, negative = inhibition [4] 0.119% | Potency [5] > 46 µM | Potency [6] > 9.22 µM | Potency [7] | Potency [8]

CSc1ccc(NC(=O)[C@H]2CCCC[C@@H]2C(=O)O)cc1
inactive: Potency [1] > 11.4 µM | activity change, negative = inhibition [2] 2.18% | activity change, negative = inhibition [3] 4.17% | activity, negative = inhibition [4] 3.36% | Potency [5] > 46 µM | Potency [6] > 9.22 µM | Potency [7] | Potency [8]

Cc1cccc(CNc2ncnc3[nH]ncc23)c1
inactive: Potency [1] > 11.4 µM | activity change, negative = inhibition [2] -1.11% | activity change, negative = inhibition [3] -3.71% | activity, negative = inhibition [4] -8.78% | Potency [5] > 46 µM | Potency [6] > 9.22 µM | Potency [7] | Potency [8]

COc1cc(C(=O)O)c([N+](=O)[O-])c(OC)c1OC
inactive: Potency [1] > 11.4 µM | activity change, negative = inhibition [2] 4.41% | activity change, negative = inhibition [3] 3.25% | activity, negative = inhibition [4] 0.596% | Potency [5] > 46 µM | Potency [6] > 9.22 µM | Potency [7] | Potency [8]

CC(C)=CCNc1ncnc2c1c(C#N)cn2[C@H]1O[C@@H](CO)[C@@H](O)[C@@H]1O
inactive: Potency [1] > 11.4 µM | activity change, negative = inhibition [2] -1.6% | activity change, negative = inhibition [3] 6.29% | activity, negative = inhibition [4] 10.4% | Potency [5] > 46 µM | Potency [6] > 9.22 µM | Potency [7] | Potency [8]

N=C(CC(=O)Nc1ccccn1)c1ccccc1
inactive: Potency [1] > 11.4 µM | activity change, negative = inhibition [2] 3.96% | activity change, negative = inhibition [3] 28.4% | activity, negative = inhibition [4] 5.02% | Potency [5] > 46 µM | Potency [6] > 9.22 µM | Potency [7] | Potency [8]

c1ccc(CN2CCC3(CC2)SSC2(CCN(Cc4ccccc4)CC2)SS3)cc1
inactive: Potency [1] > 11.4 µM | activity change, negative = inhibition [2] 3.33% | activity change, negative = inhibition [3] 3.92% | activity, negative = inhibition [4] -1.41% | Potency [5] > 46 µM | Potency [6] > 9.22 µM | Potency [7] | Potency [8]

CO[C@@H]1/C=C\O[C@]2(C)Oc3c(C)c(O)c4c(O)c(c(CN5CCN(C)CC5)c(O)c4c3C2=O)NC(=O)/C(C)=C\C=C[C@@H](C)[C@@H](O)[C@H](C)[C@@H](O)[C@H](C)[C@H](OC(C)=O)[C@@H]1C
inactive: Potency [1] > 11.4 µM | activity change, negative = inhibition [2] -8.05% | activity change, negative = inhibition [3] 7.34% | activity, negative = inhibition [4] -6.61% | Potency [5] > 46 µM | Potency [6] > 9.22 µM | Potency [7] | Potency [8]
